For the first test, the target named is AIG1. Briefly: pooled miR-30 sensor sort-seq; sequence = guide strand. The note with it: shRNA.
In turn, TTAAGATGGTTGTAGACCCAAA showed a sensor-assay potency score (higher = more potent) of -0.997. Consider TTGGAAACAACTGTATTCTATG, for which the sensor-assay potency score (higher = more potent) was -0.738. Still for that read-out and setting: the result for ATAAAGGGCAGAACCGTCGTGT reads 0.238. Same read-out and setting: in the case of TAATATAAAGGGCAGAACCGTC it was -1.19; in that of AATTCTTTAACACACAGTGAGG, -1.45.

In another test the target is AK1. The description is as above. As to conditions: shRNA.
Regarding TGATGGTCTCCTCATTGTCGTC, the sensor-assay potency score (higher = more potent) was -1.72. In turn, TCCACATACAGCAGCAGTGTGG displayed a sensor-assay potency score (higher = more potent) of -1.37. The same measure, in the same setting: in the case of TTTGGAAGTATTGACTTTGGCC it was -0.356; in that of TCATTGTCGTCCACACGCCCGC, -0.841. ATTGTCGTCCACACGCCCGCTG returned a sensor-assay potency score (higher = more potent) of -0.347. Still for that read-out and setting: in the case of TTGACCTTGCGCACAATGCCAC it was -0.47; in that of TGCACGATCTTCTCACACTGGG, -0.837; in that of TGCGTCCACATACAGCAGCAGT, -1.67. Same read-out and setting: in the case of TGTCTCCAGTGGAACCAGCTGC it was -0.761. Same read-out and setting: the result for TACAGCAGCAGTGTGGGCTGTC reads 0.332.

The sequence TTGTAATAGGTCTCCAGCCGCT yielded a sensor-assay potency score (higher = more potent) of -0.883. Still for that read-out and setting: the result for TTGACTTTGGCCACCATGGCAT reads -0.482; that for TTGTCGTCCACACGCCCGCTGG, -1.2; that for TAGCCATCAATCAGGAAGCCTT, -0.92. Still for that read-out and setting: in the case of TTGATGGTCTCCTCATTGTCGT it was -0.675.

In the case of ATGATTTCCGACAGCTTCTTGC, the sensor-assay potency score (higher = more potent) was -1.06. As for TCGCTCAAACTCTTCTCCTTGC, the sensor-assay potency score (higher = more potent) was -0.418.

TTTGATGGTCTCCTCATTGTCG displayed a sensor-assay potency score (higher = more potent) of -0.362. On to TGTAATAGGTCTCCAGCCGCTT, for which the sensor-assay potency score (higher = more potent) was -0.437. TTCTCCTTGCTGCACCTCCCGC displayed a sensor-assay potency score (higher = more potent) of -1.57. Still for that read-out and setting: the result for TTTCCGACAGCTTCTTGCCCCT reads -0.367; that for TACTTCTGCACGATCTTCTCAC, 0.346. Same read-out and setting: in the case of TAATAGGTCTCCAGCCGCTTTT it was -1.38; in that of TCCAACACTGTCTCCAGTGGAA, -1.08.

A further test deals with AKR1A1. The description is as above. As to conditions: shRNA.
The sequence TTGGATGTCACAAACAGCTCCT had a sensor-assay potency score (higher = more potent) of 0.145. On the same count and under the same terms, the result for TAAGGGCATACTTAACAGCTGC reads -0.729; that for TAGTGGGTGGAGTCGTAGCATA, -1.36. In turn, TATAGTCCCATCAGCATTCTTG came in with a sensor-assay potency score (higher = more potent) of -0.715.

TACCTGACCAGGCTCACTCTTC gave a sensor-assay potency score (higher = more potent) of -0.753. The sequence TTAGCTGCTTCATCTCTTCTGG gave a sensor-assay potency score (higher = more potent) of -0.107. On the same count and under the same terms, in the case of TTAACAGCTGCTTTTACCTGAC it was -0.112. On the same count and under the same terms, the result for TAAAGGTGAAGTCAAACACCTT reads -1.29; that for TGTCACAAACAGCTCCTCCCGA, -0.337; that for TTGATGTTCTGAAGGATTCGAG, -0.236.

The values are drawn from the OligoGym collection.
Further: reference of the scale not given here.
